Drawing on PubChem BioAssay (Tox21), this text covers Potency for 8 molecules.

Test [1] in a line: Nuclear factor erythroid 2-related factor 2/antioxidant responsive element (Nrf2/ARE) small molecule agonists: luciferase reporter gene qHTS assay in human keratinocytes (AID 1919969). Also: nearly all actives have a fitted effect of over 35% in size. Also: potency is read from the fitted curve at half-maximal effect. On the technique in general: A reporter such as luciferase makes a cellular process visible.
Test [2] concerns the target Gonadotropin-releasing hormone receptor (Homo sapiens) (UniProt P30968). In words: Human gonadotropin-releasing hormone receptor (GnRHR) small molecule agonists, calcium flux assay in GnRHR-HEK293 cells (AID 1920063). Also: nearly all actives have a fitted effect of over 35% in size. Also: potency is read from the fitted curve at half-maximal effect. The gist of the method:
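Fluorescence kinetics (480 nm excitation, 540 nm emission; 3 min, 1 s steps) report calcium mobilisation in human GnRHR-HEK293 cells in agonist mode. Dye incubation: 1 h, 37 C.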
(Calcium flux is commonly read through the fluorescence of an indicator in the cells.)

The target of test [3] is KiSS-1 receptor (Homo sapiens) (UniProt Q969F8). The test can be described thus: Human kisspeptin (KISS1R) small molecule agonists, calcium flux assay in KISS1R-HEK293 cells (AID 1920064; active = well fitted activation curve with a large enough effect in the repeat runs; also: potency is read from the fitted curve at half-maximal effect). The gist of the method:
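Measures KISS1R agonism through calcium-sensitive dye fluorescence in stably transfected HEK293 cells, read for 3 min after pin-tool compound delivery; 15-point titrations in triplicate.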

Test [4] in a line: G protein-coupled receptor (GPCR) small molecule agonists, calcium flux assay: HEK293 wild type cell line counter screen (AID 1920065). Also: potency is read from the fitted curve at half-maximal effect. The gist of the method:
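Readout: fluorescence at 480 nm excitation/540 nm emission, sampled at 1 s intervals for 3 min. Cells had been cultured 18 h, then dye-loaded 1 h at 37 C before compound or ATP addition.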

The nature of test [5]: p53 small molecule agonists, cell-based qHTS assay with rat liver microsomes (AID 1963578). In a few lines:
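Each plate received p53RE-bla cells, then compound, then rat liver microsomes and NADPH (both 0.5 mg/mL final). Plates were held 16 h at 37 C, and beta-lactamase activity was detected with LiveBLAzer over 2 h.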

Test [6] is described as follows: p53 small molecule agonists, cell-based qHTS assay with rat liver microsomes: qHTS cell viability counter screen (AID 1963580). Also: nearly all actives have a fitted effect of over 45% in size. The gist of the method:
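Viability is assessed in parallel with the p53 reporter read: HCT-116 p53RE-bla cells receive compounds plus rat microsomes and NADPH (0.5 mg/mL final apiece), incubate 16 h at 37 C, and then CellTiter-Glo luminescence is recorded.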

The nature of test [7]: p53 small molecule agonists, cell-based qHTS assay: qHTS cell viability counter screen (AID 1963581). Also: nearly all actives have a fitted effect of over 45% in size. In a few lines: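 In the same plates used for the p53 bla reporter, HCT-116 cells given compounds for 16 h at 37 C received CellTiter-Glo; luminescence was recorded 30 min later at room temperature.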
Test [8] in a line: p53 small molecule agonists, cell-based qHTS assay (AID 1963582; active = well fitted activation curve with a large enough effect in the signal ratio in the repeat runs, not every such curve was filed as active; the % refers to the signal ratio). The gist of the method:
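Compounds are pin-transferred in DMSO onto p53RE-bla cells and incubated 16 h at 37 C. The B/G FRET beta-lactamase substrate is then applied for 2 h at RT and fluorescence recorded.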
(In general: qHTS replaces the single test concentration by a dilution series.)

The target in test [9] is 5-hydroxytryptamine receptor 2A (Homo sapiens) (UniProt P28223). In words: 5-hydroxytryptamine receptor 2A (HTR2A) small molecule antagonists, cell-based qHTS assay (AID 1963586). Also: nearly all actives have a fitted effect of over 45% in size. In a few lines:
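Antagonist-mode intracellular calcium assay: DOI (4 nM) added after 5 min compound pre-incubation at room temperature to dye-loaded HTR2A-CHO cells. Fluorescence followed for 3 min, sampled every second.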

For test [10] the target is unchanged. The test can be described thus: 5-hydroxytryptamine receptor 2A (HTR2A) small molecule agonists, cell-based qHTS assay (AID 1963587). Also: nearly all actives have a fitted effect of over 30% in size. Also: potency is read from the fitted curve at half-maximal effect. In a few lines: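 CHO cells stably expressing human HTR2A, plated 18 h, loaded with calcium dye 1 h at 37 C. Agonist mode: compounds added and intracellular calcium fluorescence recorded kinetically for 2 min at 1 sec intervals.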

Test [11] addresses Muscarinic acetylcholine receptor M1 (Homo sapiens) (UniProt P11229). The test can be described thus: Cholinergic receptor muscarinic 1 (CHRM1) small molecule antagonists, cell-based qHTS assay (AID 1963588). Also: nearly all actives have a fitted effect of over 40% in size. Also: potency is read from the fitted curve at half-maximal effect. In a few lines:
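CHRM1-CHO calcium-flux assay, antagonist mode. Cells were seeded 18 h, dye-loaded 1 h at 37 C and given compound for 5 min at RT, then acetylcholine was added at 50nM. FDSS fluorescence was read 3 min; 15 concentrations, three runs.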

Test [12] can be described thus: cAMP Responsive Elements (CRE) small molecule agonists, cell-based qHTS assay (AID 1963590). In a few lines:
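Cell line: CRE-bla HEK 293T; medium DMEM/10% dialyzed FBS/0.1 mM NEAA/1 mM pyruvate/25 mM HEPES; 3 h compound exposure; beta-lactamase FRET readout after 2 h substrate loading at RT.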

Test [13] in a line: cAMP Responsive Elements (CRE) small molecule antagonists, cell-based qHTS assay (AID 1963591; active = well fitted inhibition curve with a large enough effect in the signal ratio in the repeat runs, not every such curve was filed as active; the % refers to the signal ratio). The gist of the method:
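Inhibition of NKH477-driven (0.25 uM final) CRE-beta-lactamase signal in HEK293T cells, 3 h compound exposure at 37 °C, detected by FRET substrate fluorescence.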

For test [14], the target named is D(2) dopamine receptor (Homo sapiens) (UniProt P14416). In words: Dopamine D2 receptor (DRD2) small molecule antagonists, cell-based qHTS assay (AID 1963595; active = well fitted inhibition curve with a large enough effect in the signal ratio in the repeat runs, with a control signal flat; the % refers to the signal ratio). In a few lines: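 DRD2-HEK293; 0.1 mM Ro20-1724; cpd 10 min RT; NKH477 200 nM + quinpirole 12 nM, 30 min RT; HTRF cAMP (cAMP-d2/anti-cAMP cryptate), 665/620 nm ratio after 1 h.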
Sequence of D(2) dopamine receptor (Homo sapiens) (P14416 whole entry, looked up): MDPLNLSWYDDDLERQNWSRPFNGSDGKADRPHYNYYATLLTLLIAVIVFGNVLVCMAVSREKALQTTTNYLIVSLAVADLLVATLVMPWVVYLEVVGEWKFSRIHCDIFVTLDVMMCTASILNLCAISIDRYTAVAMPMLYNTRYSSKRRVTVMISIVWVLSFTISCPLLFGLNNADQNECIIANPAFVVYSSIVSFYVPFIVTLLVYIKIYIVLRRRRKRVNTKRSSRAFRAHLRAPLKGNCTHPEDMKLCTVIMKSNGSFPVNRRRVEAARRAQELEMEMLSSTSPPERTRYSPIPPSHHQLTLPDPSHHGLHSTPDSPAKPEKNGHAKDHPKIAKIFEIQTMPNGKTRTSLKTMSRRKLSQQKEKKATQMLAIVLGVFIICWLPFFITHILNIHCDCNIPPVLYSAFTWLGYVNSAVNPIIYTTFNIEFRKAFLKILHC
The nature of test [15]: p53 small molecule agonists, cell-based qHTS assay with human liver microsomes: qHTS cell viability counter screen (AID 1963579). Also: nearly all actives have a fitted effect of over 45% in size. In a few lines:
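Tox21 library compounds, delivered from DMSO stocks, were tested on p53RE-bla cells together with 0.5 mg/mL human liver microsomes and 0.5 mg/mL NADPH (final) over 16 h at 37 C; CellTiter-Glo luminescence served as the cytotoxicity measure.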

For test [16], the target named is Muscarinic acetylcholine receptor M1 (Homo sapiens) (UniProt P11229). The test can be described thus: Cholinergic receptor muscarinic 1 (CHRM1) small molecule agonists, cell-based qHTS assay (AID 1963589). Also: nearly all actives have a fitted effect of over 35% in size. The gist of the method:
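Each compound was tested at 15 concentrations across three independent runs on dye-loaded CHO cells stably expressing human CHRM1, reading intracellular calcium fluorescence kinetically at 1 sec intervals.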

In test [17] the target is Beta-2 adrenergic receptor (Homo sapiens) (UniProt P07550). In words: Adrenergic beta2 receptor (ADRB2) small molecule antagonists, cell-based qHTS assay (AID 1963592). Also: series mostly up to about 92 µM; nearly all actives have a fitted effect of over 50% in size. The gist of the method:
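Cells (CHO, stable ADRB2 overexpression) incubated 18-20hr at 37C; compounds added from DMSO; agonist mix (1nM isoproterenol, 100uM IBMX, 25uM Ro-20-1724) added; 0.5hr RT; d2-cAMP and anti-cAMP-cryptate added; 1hr RT; 665/615 nm read.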

Test [18] shares this target. The test can be described thus: Adrenergic beta2 receptor (ADRB2) small molecule agonists, cell-based qHTS assay (AID 1963593).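 Also: CHO cells stably overexpressing human ADRB2.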 The gist of the method: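 CHO cells stably over-expressing ADRB2 were plated overnight at 37C, then dosed with compounds plus a stimulation mix containing 100uM IBMX and 25uM Ro-20-1724 for 0.5hr at room temperature. cAMP was measured by HTRF competition, 1hr.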

Test [19] addresses D(2) dopamine receptor (Homo sapiens) (UniProt P14416). The test can be described thus: Dopamine D2 receptor (DRD2) small molecule agonists, cell-based qHTS assay (AID 1963594). Also: nearly all actives have a fitted effect of over 35% in size. The gist of the method: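 HEK293 cells stably expressing human DRD2, pre-treated with PDE inhibitor Ro20-1724 (0.1 mM final) and compound 10 min at room temperature, then stimulated with NKH477 (200nM […]) for 30 min. cAMP read by HTRF (665/620 nm).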

SMILES strings stand for the structures. Records with an inconclusive call do not appear. Calls of active or inactive are those of the source. Unless noted, calls follow the shape of the full dose curve.

Sequence of 5-hydroxytryptamine receptor 2A (Homo sapiens) (P28223 whole entry, looked up): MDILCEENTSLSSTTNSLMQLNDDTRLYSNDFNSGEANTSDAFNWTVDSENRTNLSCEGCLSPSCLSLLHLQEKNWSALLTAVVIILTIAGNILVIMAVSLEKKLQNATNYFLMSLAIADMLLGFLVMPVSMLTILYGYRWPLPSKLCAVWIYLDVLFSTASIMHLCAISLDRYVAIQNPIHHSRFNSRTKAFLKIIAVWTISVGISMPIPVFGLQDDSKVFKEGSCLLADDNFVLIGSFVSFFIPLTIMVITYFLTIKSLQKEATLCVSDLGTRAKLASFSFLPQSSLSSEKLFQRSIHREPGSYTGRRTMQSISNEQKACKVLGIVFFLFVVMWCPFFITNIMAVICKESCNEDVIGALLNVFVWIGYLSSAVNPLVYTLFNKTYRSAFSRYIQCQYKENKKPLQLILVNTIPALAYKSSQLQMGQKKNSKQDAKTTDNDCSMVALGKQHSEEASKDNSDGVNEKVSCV
Sequence of KiSS-1 receptor (Homo sapiens) (Q969F8 whole entry, looked up): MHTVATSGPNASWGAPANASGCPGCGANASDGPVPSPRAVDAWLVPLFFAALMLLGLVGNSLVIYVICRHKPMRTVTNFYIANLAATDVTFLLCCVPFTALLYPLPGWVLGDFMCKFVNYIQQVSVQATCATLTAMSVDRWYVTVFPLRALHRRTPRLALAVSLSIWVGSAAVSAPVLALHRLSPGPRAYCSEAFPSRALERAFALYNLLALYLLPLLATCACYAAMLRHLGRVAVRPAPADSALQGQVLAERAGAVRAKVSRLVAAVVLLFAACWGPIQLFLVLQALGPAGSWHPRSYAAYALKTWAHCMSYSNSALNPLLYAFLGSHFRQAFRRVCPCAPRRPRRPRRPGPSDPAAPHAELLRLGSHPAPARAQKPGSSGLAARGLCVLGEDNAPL
Sequence of Beta-2 adrenergic receptor (Homo sapiens) (P07550 whole entry, looked up): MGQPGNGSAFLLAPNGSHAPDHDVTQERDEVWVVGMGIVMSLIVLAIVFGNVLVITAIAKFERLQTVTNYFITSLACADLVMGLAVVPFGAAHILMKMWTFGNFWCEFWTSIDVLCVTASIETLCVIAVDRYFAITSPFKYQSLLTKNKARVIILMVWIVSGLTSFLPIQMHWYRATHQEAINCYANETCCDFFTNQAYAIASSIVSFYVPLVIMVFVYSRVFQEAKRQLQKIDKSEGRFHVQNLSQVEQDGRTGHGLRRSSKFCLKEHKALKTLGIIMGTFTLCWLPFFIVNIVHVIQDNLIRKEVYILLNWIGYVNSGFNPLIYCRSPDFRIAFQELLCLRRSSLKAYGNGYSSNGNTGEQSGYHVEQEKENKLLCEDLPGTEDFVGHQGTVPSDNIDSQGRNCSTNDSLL
Sequence of Muscarinic acetylcholine receptor M1 (Homo sapiens) (P11229 whole entry, looked up): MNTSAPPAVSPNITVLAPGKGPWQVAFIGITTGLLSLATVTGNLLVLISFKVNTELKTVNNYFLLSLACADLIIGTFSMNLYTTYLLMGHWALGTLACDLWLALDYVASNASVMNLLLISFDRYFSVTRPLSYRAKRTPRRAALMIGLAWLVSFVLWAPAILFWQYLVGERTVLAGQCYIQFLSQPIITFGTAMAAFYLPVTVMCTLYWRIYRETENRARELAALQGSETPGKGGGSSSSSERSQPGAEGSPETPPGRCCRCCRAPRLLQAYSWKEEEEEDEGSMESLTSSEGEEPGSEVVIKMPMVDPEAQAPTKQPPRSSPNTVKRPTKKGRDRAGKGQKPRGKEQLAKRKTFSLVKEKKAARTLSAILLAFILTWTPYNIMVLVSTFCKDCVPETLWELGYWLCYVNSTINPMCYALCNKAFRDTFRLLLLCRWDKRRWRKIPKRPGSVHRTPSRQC
Sequence of Gonadotropin-releasing hormone receptor (Homo sapiens) (P30968 whole entry, looked up): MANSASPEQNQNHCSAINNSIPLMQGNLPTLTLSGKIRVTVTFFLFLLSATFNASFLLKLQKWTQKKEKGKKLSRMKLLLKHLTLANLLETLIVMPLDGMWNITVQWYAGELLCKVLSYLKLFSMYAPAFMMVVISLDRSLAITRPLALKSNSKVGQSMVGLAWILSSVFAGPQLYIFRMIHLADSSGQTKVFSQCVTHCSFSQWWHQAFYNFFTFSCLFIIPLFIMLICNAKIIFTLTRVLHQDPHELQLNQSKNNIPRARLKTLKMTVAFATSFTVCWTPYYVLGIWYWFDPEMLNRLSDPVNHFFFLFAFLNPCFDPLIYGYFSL

Turning to `CCC(C)(C)c1ccc(CC(C)CN2C[C@@H](C)O[C@@H](C)C2)cc1` (some centres not stated), the Potency entry in test [1], in test [2], in test [3], in test [4], in [5] and in test [6] was “inactive” in each case. Besides, the Potency result in test [7], in test [8], in [9], in [10], in [12] and in [13] was “inactive” throughout. In addition, the Potency entry in test [14] was “inactive”. In addition, in test [11], the Potency was 3.65 µM (active).

With `COc1nccnc1NS(=O)(=O)c1ccc(N)cc1`, the Potency entry in test [1], in test [2], in test [3], in test [4], in test [15] and in test [6] was “inactive” throughout. Further, the Potency entry in [7], in test [9], in test [10], in [11], in test [16] and in test [12] was “inactive” throughout. For the same molecule, the Potency entry in [13], in test [17], in test [18] and in test [19] was “inactive” in each case.

As to `COc1ccc(/C=N/NC(=O)c2ccncc2)cc1OC`, the Potency entry in test [1], in test [2], in [3], in test [4], in test [15] and in [6] was “inactive” in each case. Moreover, the Potency entry in test [7], in [9], in test [10], in [11], in [16] and in test [12] was “inactive” in each case. Further, the Potency entry in test [13], in [17], in [19] and in test [14] was “inactive” each time.

Turning to `CN1CC[C@H](c2c(O)cc(O)c3c(=O)cc(-c4ccccc4Cl)oc23)[C@H](O)C1`, the Potency in test [1] is 0.0841 µM (active). The Potency entry in test [2], in test [3], in test [4], in [5], in test [7] and in test [9] was “inactive” throughout. The Potency result in test [10], in test [11], in [16], in test [17] and in [14] was “inactive” each time.

Consider `O=C1OC2(c3ccc(O)cc3Oc3cc(O)ccc32)c2ccc(N=C=S)cc21`, for which the Potency entry in [1], in [15], in [6], in [7], in [8] and in test [11] was “inactive” each time. The Potency entry in test [13] and in [18] was “inactive” each time. Besides, the Potency in test [2] was 14.1 µM (active); in [3] it was 44.4 µM (active); in test [4], 39.6 µM (active); in [10], 17.7 µM (active).

In the case of `SC1CCCC1`, the Potency result in test [1], in [2], in test [3], in test [4], in test [15] and in test [6] was “inactive” throughout. In addition, the Potency entry in test [7], in [9], in [10], in test [11], in [16] and in test [12] was “inactive” each time. Further, the Potency entry in test [13], in test [17], in [18], in [19] and in [14] was “inactive” in each case.

Turning to `S=C([S-])NCCNC(=S)[S-].[Mn+2]`, the Potency entry in test [1], in test [2], in test [3], in test [4], in [15] and in test [6] was “inactive” throughout. Further, the Potency result in [7], in test [9], in test [10], in test [16], in test [12] and in [17] was “inactive” each time. For the same molecule, the Potency result in test [18] and in [19] was “inactive” each time.

`CCC(=O)OCCOc1ccccc1`: the Potency entry in test [1], in test [2], in test [3], in [4], in test [15] and in test [6] was “inactive” each time. Besides, the Potency result in [7], in test [9], in test [10], in test [11], in test [16] and in [12] was “inactive” in each case. The Potency entry in [13], in test [17], in test [19] and in test [14] was “inactive” throughout.
